Results filed as inconclusive are left out. The source made the active and inactive calls. The call rests on the fitted dose curve; in most records, active means well fitted activation curve with a large enough effect; inconclusive means small, poorly fitted or top-dose-only effect; inactive means no such curve, though single readings can be large or run the other way.
Molecular target: Pyruvate kinase PKM (Homo sapiens) (UniProt P14618)
Assay: Confirmation Concentration-Response Assay for Activators of Human Muscle isoform 2 Pyruvate Kinase
Conditions: purified hPK-M2, Kinase-Glo ATP luminescence, 1 h; series mostly up to 57.5 µM; activation (negative = inhibition): at the top concentration
Description: NIH Chemical Genomics Center [NCGC] Matthew G. Vander Heiden, M.D., Ph.D. [Harvard Medical School, 77 Avenue Louis Pasteur, Boston, MA 02115] MLPCN Grant: 1 R03 MH085679-01 NCGC Assay Overview: Human pyruvate kinase muscle 2 (hPK-M2) enzyme was supplied as a highly purified (>95% pure) preparation from Harvard Medical School and assayed for its ability to generate ATP from ADP using phosphoenolpyruvate (PEP) as a substrate. ATP generation was detected in a coupled reaction by luciferase-mediated luminescence, an ATP-dependent process. Pyruvate kinase substrates, PEP and ADP, were present in the assay at Km and approximately 10-fold below Km respectively. The enzyme was assayed at an intermediate level of activity to screen for both inhibitors and activators.
NCGC Assay Protocol Summary: Three uL of substrate mix (at r.t.) in assay buffer (50 mM Imidazole pH7.2, 50 mM KCl, 7 mM MgCl2, 0.01% Tween 20, 0.05% BSA) was dispensed into white solid bottom 1,536 well microtiter plates so that the final concentrations of substrates in the assay were 0.1 mM ADP and 0.5 mM PEP. 23 nL of compound were delivered by a pin tool and 1 uL of enzyme mix (final concentration of 0.1 nM) in assay buffer (4 degree Celsius) was added. Plates were incubated at room temperature for 1 hour. Two uL of detection mix (Kinase-Glo, Promega; at 4 degree Celsius protected from light) was added and luminescence read by a ViewLux (Perkin Elmer) at 1 second exposure/plate. Data were normalized to the uninhibited (column 3) and AC100 inhibition (no enzyme in column 2). To monitor activation, the first column contained a titration of the activator, NCGC00031955-03 (16-point 1:2 dilutions in duplicate starting at 57 uM) and the first 16 rows of column 4 contained 57 uM of NCGC00031955-03.

Pyruvate kinase PKM (Homo sapiens), sequence (P14618 whole entry, looked up, canonical isoform): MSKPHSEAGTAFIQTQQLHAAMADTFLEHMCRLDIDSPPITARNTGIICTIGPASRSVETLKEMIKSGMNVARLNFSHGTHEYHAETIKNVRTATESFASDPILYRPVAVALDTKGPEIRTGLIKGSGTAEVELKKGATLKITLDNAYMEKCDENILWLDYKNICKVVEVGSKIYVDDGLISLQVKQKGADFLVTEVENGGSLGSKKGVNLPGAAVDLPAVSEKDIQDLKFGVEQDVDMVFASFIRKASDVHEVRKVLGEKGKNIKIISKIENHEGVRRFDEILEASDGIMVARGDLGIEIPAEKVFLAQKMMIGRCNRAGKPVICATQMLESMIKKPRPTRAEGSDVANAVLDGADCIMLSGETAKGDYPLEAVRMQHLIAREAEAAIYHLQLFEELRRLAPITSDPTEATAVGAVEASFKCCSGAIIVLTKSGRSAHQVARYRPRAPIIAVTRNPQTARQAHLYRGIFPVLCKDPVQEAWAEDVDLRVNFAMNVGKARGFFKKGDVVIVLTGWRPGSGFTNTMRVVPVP

Q: For `Cc1ccc(Cn2ncc3c4sc(C)cc4n(C)c3c2=O)cc1`, which Potency is on record?
A: 225 nM (active)

Q: `O=S(=O)(c1ccc2c(c1)OCCO2)N1CCN(S(=O)(=O)c2ccc(F)cc2F)CC1` was tested. Which Potency did it give?
A: 63.5 nM (active)

Q: For `O=S(=O)(NC1CCN(S(=O)(=O)c2c(F)cccc2F)CC1)c1ccc2c(c1)OCCO2`, which Potency is on record?
A: 3570 nM (active)

Q: `O=S(=O)(c1ccc2c(c1)OCCO2)N1CCCN(S(=O)(=O)c2c(F)cccc2F)CC1` was tested. Which Potency did it give?
A: 566 nM (active)

Q: How did the Potency turn out when `COc1ccc(S(=O)(=O)N2CCN(S(=O)(=O)c3ccc4c(c3)OCCO4)CC2)cc1` was run?
A: 80 nM (active)

Q: With `COc1ccc2nc3sc(C(=O)NCc4cccs4)c(N)c3cc2c1` as the compound, how does the “activation (negative = inhibition)” value read?
A: -22.2% (inactive)

Q: With `Cc1cc2c(s1)c1cnn(Cc3ccccc3Cl)c(=O)c1n2C` as the compound, how does the Potency read?
A: 113 nM (active)

Q: `O=S(=O)(c1ccc(F)cc1)N1CCN(S(=O)(=O)c2ccc3c(c2)OCCO3)CC1` was tested. Which Potency did it give?
A: 56.6 nM (active)

Q: Which Potency does the source give for `Cc1cc2c(s1)c1cnn(Cc3c(F)cccc3F)c(=O)c1n2C` here?
A: 25.3 nM (active)

Q: For `O=C(c1ccc2c(c1)OCCO2)N1CCN(S(=O)(=O)c2c(F)cccc2F)CC1`, which “activation (negative = inhibition)” value is on record?
A: 8.54% (inactive)

Q: How did the Potency turn out when `Cn1c2cc(C=O)sc2c2cnn(Cc3ccccc3F)c(=O)c21` was run?
A: 7.1 nM (active)

Q: How did the “activation (negative = inhibition)” value turn out when `Cc1cccc(NC(=O)c2cnc3ccccn3c2=O)c1` was run?
A: -46.5% (inactive)

Q: How did the “activation (negative = inhibition)” value turn out when `CCOC(=O)CSc1nc2cc(OC)ccc2cc1C#N` was run?
A: -13.5% (inactive)

Q: How did the Potency turn out when `O=S(=O)(c1ccc2c(c1)OCO2)N1CCN(S(=O)(=O)c2c(F)cccc2F)CC1` was run?
A: 127 nM (active)

Q: For `CCc1cc2c(s1)c1cnn(Cc3ccccc3F)c(=O)c1n2C`, which Potency is on record?
A: 63.5 nM (active)

Q: With `Cc1cc2c(s1)c1cnn(Cc3cccc(F)c3)c(=O)c1n2C` as the compound, how does the Potency read?
A: 101 nM (active)

Q: With `COc1ccc(S(=O)(=O)N2CCN(S(=O)(=O)c3ccc(OC)cc3)CC2)cc1` as the compound, how does the Potency read?
A: 142 nM (active)

Q: How did the Potency turn out when `O=S(=O)(c1c(F)cccc1F)N1CCN(S(=O)(=O)c2c(F)cccc2F)CC1` was run?
A: 50.5 nM (active)

Q: Which Potency does the source give for `Cc1cc2c(s1)c1cnn(Cc3ccc(C(F)(F)F)cc3F)c(=O)c1n2C` here?
A: 16000 nM (active)

Q: With `Oc1ccc(-c2nnc(-c3ccc(O)cc3)nn2)cc1` as the compound, how does the “activation (negative = inhibition)” value read?
A: -76.3% (inactive)

Q: With `Cc1cc2[nH]c3c(=O)n(Cc4ccccc4F)ncc3c2s1` as the compound, how does the “activation (negative = inhibition)” value read?
A: 28.4% (inactive)

Q: How did the “activation (negative = inhibition)” value turn out when `COC(=O)CSC1=NS(=O)(=O)c2ccccc21` was run?
A: -29.2% (inactive)

Q: How did the Potency turn out when `O=S(=O)(c1ccc2c(c1)OCCO2)N1CCN(S(=O)(=O)c2ccc3c(c2)OCCO3)CC1` was run?
A: 179 nM (active)

Q: Which Potency does the source give for `O=C1CN(S(=O)(=O)c2c(F)cccc2F)CCN1S(=O)(=O)c1ccc2c(c1)OCCO2` here?
A: 89.7 nM (active)

Q: Which “activation (negative = inhibition)” value does the source give for `O=C1C(=C2SCCCS2)CC/C1=C\c1ccc(F)cc1` here?
A: -86.9% (inactive)

Q: For `Cc1sc2ncnc(OCC(=O)N3CCN(S(=O)(=O)c4ccc(Cl)cc4)CC3)c2c1C`, which “activation (negative = inhibition)” value is on record?
A: 4.53% (inactive)

Q: Which “activation (negative = inhibition)” value does the source give for `S=C1NC(c2ccccc2)N2C(=S)NC(c3ccccc3)N12` (stereo not given) here?
A: -35.3% (inactive)

Q: With `Cc1cc2c(s1)c1cnn(Cc3ccccc3F)c(=O)c1n2C(C)C` as the compound, how does the “activation (negative = inhibition)” value read?
A: 11.2% (inactive)

Q: `O=S(=O)(c1cccc(F)c1)N1CCN(S(=O)(=O)c2ccc3c(c2)OCCO3)CC1` was tested. Which Potency did it give?
A: 284 nM (active)

Q: `Nc1cccc(-c2cn3cc(C(F)(F)F)cc(Cl)c3n2)c1` was tested. Which “activation (negative = inhibition)” value did it give?
A: -66.6% (inactive)

Q: How did the Potency turn out when `O=S(=O)(c1ccc2ccccc2c1)N1CCN(S(=O)(=O)c2c(F)cccc2F)CC1` was run?
A: 56.6 nM (active)

Q: `O=S(=O)(c1ccc2c(c1)OCCCO2)N1CCN(S(=O)(=O)c2c(F)cccc2F)CC1` was tested. Which Potency did it give?
A: 80 nM (active)

Q: How did the Potency turn out when `CC1(C)CCc2cc(S(=O)(=O)N3CCN(S(=O)(=O)c4c(F)cccc4F)CC3)ccc2O1` was run?
A: 71.3 nM (active)

Q: `O=C(/C=C/c1cccc(Cl)c1)c1nc2ccccc2[nH]1` was tested. Which “activation (negative = inhibition)” value did it give?
A: -37.2% (inactive)

Q: `Cc1nc2ccc(S(=O)(=O)N3CCN(S(=O)(=O)c4c(F)cccc4F)CC3)cc2s1` was tested. Which Potency did it give?
A: 63.5 nM (active)

Q: How did the “activation (negative = inhibition)” value turn out when `CC(C)N1C(=S)SC(C)(C)C1NO` (stereo not given) was run?
A: -4.61% (inactive)

Q: `O=S(=O)(c1c(F)cccc1F)C1CCN(S(=O)(=O)c2ccc3c(c2)OCCO3)CC1` was tested. Which Potency did it give?
A: 201 nM (active)

Q: How did the “activation (negative = inhibition)” value turn out when `O=C(CN1C(=O)N/C(=C\c2cccn2-c2cccc(C(=O)O)c2)C1=O)Nc1ccccc1F` was run?
A: 22% (inactive)

Q: `O=S(=O)(/N=C(/Sc1ccccc1)c1ccccc1)c1ccccc1` was tested. Which “activation (negative = inhibition)” value did it give?
A: -4.23% (inactive)

Q: With `Cn1c2ccsc2c2ncn(Cc3ccccc3F)c(=O)c21` as the compound, how does the Potency read?
A: 17900 nM (active)
